# From PubChem BioAssay AID1276 (Columbia University Molecular Screening Center, 2008)
# In all, about 190,000 compounds went through this assay and about 2,000 (1.1%) were called active. Shown is part of a subset that was picked to be rich in actives. Values without a mark were called inactive.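 Rule for the calls: active = activation above a set limit, based on mean plus 3 SD of controls (cut at about 140% in these data); inconclusive = one replicate above the limit, the other below; inactive = the rest.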
# Assay: APP 5'UTR reporter signal increase – luciferase, SH-SY5Y cells, primary screen (AID 1276)
# Details: SH-SY5Y APP 5'UTR luciferase reporter, luminescence; at 2 µM; active compounds read high; zero percent = DMSO vehicle wells
row,SMILES,activation
1,OCCNc1nc2ccccc2[nH]1,16.1%
2,Cc1ccc2nc(-c3ccc(NC(=O)CN(C)S(=O)(=O)c4ccccc4)cc3)sc2c1,190% (active)
3,CCOc1cccc(-n2nnnc2-c2ccc(OC)cc2)c1,-65.8%
4,CC(C)(C)NC(=O)CN(C(=O)c1ccc(Cl)nc1)c1cccc2ccccc12,-19.3%
5,CC(C)C(=O)Nc1cccc(C(=O)Nc2ccc3c(c2)OCO3)c1,138% (active)
6,COc1ccc(C2=Nc3cc(C)ccc3OC2)cc1,151% (active)
7,CCc1ccc(NC2Nc3cc(C)nn3S2)cc1 (stereo unspecified),166% (active)
8,CC(C)c1nc2sc3c(c2c(=O)n1N)CC(C)(C)OC3,17.6%
9,CC(Nc1ccccc1)c1cccnc1 (stereo unspecified),-12.4%
10,O=C(Nc1cccc(S(=O)(=O)Nc2ccc(Cl)cc2)c1)c1ccc2c(c1)OCCO2,-20.6%
11,Cc1cc(O)c(NC(=O)c2ccc(C)c([N+](=O)[O-])c2)cc1C,142% (active)
12,O=C(O)/C=C/c1cn(-c2ccccc2)nc1-c1cccs1,-9.09%
13,O=C(Nc1cccc(-c2nc3ncccc3o2)c1)c1ccco1,-10.6%
14,O=S(=O)(Nc1ccccn1)c1cccc(S(=O)(=O)c2ccc(Cl)cc2)c1,8.9%
15,COc1ccc(C2=NOC3(CC(=O)N(c4ccc(C)cc4)C3=O)C2)cc1 (stereo unspecified),-3.01%
16,COc1cccc(CN(C)CC(=O)NCc2ccccc2Cl)c1OC,7.69%
17,COCCNC(=O)c1ccc(N2CCC3(CC2)OCCO3)c([N+](=O)[O-])c1,5.47%
18,O=C(NNS(=O)(=O)c1ccc(F)cc1)c1cnccn1,3.72%
19,O=C(Nc1nc(-c2ccc(-c3ccccc3)cc2)cs1)c1cnccn1,11%
20,O=C(NCc1nnc(SCC(=O)N2CCC(Cc3ccccc3)CC2)o1)c1ccco1,-6.49%
21,O=C(NC1CC1)C1CCCN(C(=O)NC2CCCCC2)C1 (stereo unspecified),18.2%
22,COc1cccc(C(=O)Nc2nc3ccc(S(C)(=O)=O)cc3s2)c1,61.6%
23,O=C(Cc1ccc(-c2ccccc2)cc1)NC(c1ccccc1)c1ccccc1,12.7%
24,C(=N\Nc1ccc2ccccc2n1)/c1ccc2c(c1)OCO2,227% (active)
25,CCOc1ccc(C(=O)NC(=S)Nc2ccc(N3CCOCC3)c(Cl)c2)cc1[N+](=O)[O-],-10.7%
26,Cc1cccc(NC(=O)/C=C/c2ccc3c(c2)OCO3)n1,118%

row,SMILES,activation
1,COc1ccccc1NC(=O)C1=C(C)NC(=O)NC1c1ccc(C)s1 (stereo unspecified),12.8%
2,Cc1ccnc(Nc2nc3ccccc3s2)n1,127%
3,COC(=O)c1sc(NC(=O)c2csc3c2CCCC3)nc1C,95.3%
4,Cc1c(C2=CCN(S(=O)(=O)c3ccc(Cl)cc3)CC2)c2ccccc2n1C,-2.27%
5,O=C(NCCOc1ccccc1)c1ccccc1,123%
6,COc1cccc(C(=O)Nc2ccc(NC(=O)c3ccco3)cn2)c1,25.8%
7,C=CCO/N=C/C1=C(O)C(C(=O)OC)C(C)(C)CC1=O (stereo unspecified),7.9%
8,Cc1cc(CNCc2c(C(=O)N(C)Cc3ccccc3)nc3ccccn23)nn1C,7.64%
9,CCC(C)NC(=O)Cn1nc(C(F)(F)F)c2c1CCC2 (stereo unspecified),-3.33%
10,COc1cc([N+](=O)[O-])ccc1NC(=S)N1CCN(c2ccccn2)CC1,-4.93%
11,Cc1cccc(C)c1OCC(=O)NC(Cc1c[nH]c2ccccc12)C(=O)O (stereo unspecified),10.3%
12,CCCCOc1ccc(C(=O)NCc2ccco2)cc1,4.26%
13,O=C(O)c1ccc2c(c1)C(=O)N(c1ccc(/C=C/C(=O)c3ccccc3)cc1)C2=O,19.3%
14,CCOC(=O)c1c(/N=C/C2C(=O)CC(C)(C)CC2=O)sc(C)c1C,2.63%
15,COc1cccc(-c2nc3cc(C)ccc3o2)c1,172% (active)
16,CCCC(=O)Nc1cccc(-c2cn3ccsc3n2)c1,20.7%
17,O=C(/C=C/c1ccc(N2CCOCC2)cc1)c1ccccc1,140% (active)
18,Cc1cc(C)c(NC(=O)c2oc3ccccc3c2COc2ccccc2)c(C)c1,-0.13%
19,Cc1cc(Cl)ccc1OCc1nc(-c2ccncc2)no1,95.7%
20,C=CCSc1nc2ccccc2[nH]1,15.8%
21,COc1ccc(C(=S)Nc2ccccc2)cc1,68.3%
22,Cn1nnnc1SCC(=O)NNC(=O)c1ccc(Br)cc1,-3.54%
23,CCCCSc1nc2ccccc2[nH]1,27.4%
24,Cc1cc(C)n(-c2ccc(C(=O)O)cc2[N+](=O)[O-])n1,-4.56%
25,NC(=O)N1CCc2ccccc21,-5.27%
26,Cc1ccc(NC(=O)Nc2ccc3oc(C)nc3c2)cc1,145% (active)

row,SMILES,activation
1,CCc1nnc(NC(=O)CSc2nc(SC)ns2)s1,542% (active)
2,c1ccc(C2=Nc3cccc4cccc(c34)N2)cc1,-8.18%
3,CN1CCN(c2ccc(NC(=O)c3ccc4c(c3)OCCO4)cc2Cl)CC1,144% (active)
4,O=C(Nc1ccc2nc3n(c(=O)c2c1)CCCCC3)c1ccccc1Cl,22%
5,CCN(CC)CCOC(=O)c1ccc(NC(=O)CNC(=O)c2ccccc2)cc1,18.8%
6,O=C(Nc1ccc2c(c1)OCCO2)c1ccc(Cl)c(S(=O)(=O)N2CCCCC2)c1,30.1%
7,COc1ccc(/C=N/N=C/c2c[nH]c(=O)c(C#N)c2Nc2ccccc2)cc1,-8.9%
8,COc1ccc(C2CC(c3cccs3)=Nc3ccccc3S2)cc1OC (stereo unspecified),2.96%
9,COc1ccc(S(=O)(=O)N(C)C)cc1NC(=O)CSc1ncccn1,-3.15%
10,CCOC(=O)c1ccccc1NC(=O)CSc1nc2ccccc2c(=O)[nH]1,-2.72%
11,O=[N+]([O-])c1ccc2[nH]c3c(c2c1)CCCC3O (stereo unspecified),-8.34%
12,CC1CCCC(C)N1/N=C/c1ccccc1OC(F)F (stereo unspecified),5.03%
13,O=C(NNC(=O)c1cc2c(s1)CCCC2)c1ccccc1,43.3%
14,O=C(Nc1cccn(Cc2ccccc2Cl)c1=O)NC1CCCCC1,19.9%
15,CN1CCN(CCC(=O)N/N=C/C=C2\N(C)c3ccccc3C2(C)C)CC1,8.29%
16,Cc1ccc(-c2nc3ccccc3[nH]2)cc1N,201% (active)
17,C=CCN(C(=O)Nc1ccc2oc(C)nc2c1)c1ccccc1,11.6%
18,CN(C)S(=O)(=O)c1ccc2oc(SCC(=O)Nc3ccccc3F)nc2c1,135% (active)
19,Cc1ccnc(N2CCCC(C(=O)Nc3cc(F)ccc3C)C2)n1 (stereo unspecified),30.3%
20,N/C(=N\OC(=O)Cc1ccc([N+](=O)[O-])cc1)c1ccccn1,60.6%
21,C=CCNC(=S)N1CCN(CCN=Cc2c(C)[nH]n(-c3ccc([N+](=O)[O-])cc3)c2=O)CC1,1.34%
22,O=C(Cc1ccc(F)cc1)N/N=C/c1ccc2c(c1)OCO2,42.8%
23,CCNc1nc(-c2cc3ccccc3o2)cs1,188% (active)
24,c1ccc2[nH]c(-c3nc4ccccc4[nH]3)nc2c1,181% (active)
25,COc1ccc(-n2ncc3c(N4CCc5ccccc54)ncnc32)cc1,204% (active)
26,NC(=O)C1CCN(Cc2nc3c(Br)cc(Br)cc3c(=O)[nH]2)CC1,4.38%

row,SMILES,activation
1,O=C(CCC1CCCN(C(=O)Cc2ccc(F)cc2)C1)N1CCN(c2ccccn2)CC1 (stereo unspecified),10.5%
2,Cc1ccc(C(=O)NNC(=O)c2cccs2)cc1,38.8%
3,Brc1ccc(C2CC(c3ccccc3)=Nc3ccccc3N2)cc1 (stereo unspecified),176% (active)
4,O=C(O)CSCc1nc2ccccc2s1,-3.48%
5,CCOc1ccc2cc(C#N)c(SCC(=O)OC)nc2c1,159% (active)
6,COc1ccc(-c2nc3cc([N+](=O)[O-])ccc3o2)cc1OC,20.2%
7,CN1CCN(c2nc(Nc3ccc(O)cc3)nc3ccccc23)CC1,18.9%
8,COC(=O)c1ccc(/C=N/N2C(C)CCCC2C)cc1 (stereo unspecified),53%
9,CC1CN/C(=C\C(=O)c2ccc(Br)cc2)C(=O)N1 (stereo unspecified),138% (active)
10,COc1ccc(-c2nc(-c3ccccc3)no2)c(OC)c1,139% (active)
11,O=C(O)CCS(=O)(=O)c1ccc(-c2ccccc2)cc1,-3.35%
12,CCOC(=O)CSC1=N/C(=C/c2ccc(-n3cncn3)cc2)C(=O)N1C(C)=O,-12%
13,O=C(N/N=C/c1ccc(Cl)cc1)c1nc2ccc([N+](=O)[O-])cc2c(=O)[nH]1,5.49%
14,O=c1oc2ccccc2cc1-c1csc(Nc2ccc(O)cc2)n1,61%
15,c1ccc(Nc2nc(-c3ccncc3)cs2)nc1,158% (active)
16,COc1ccccc1Oc1ccc(N/C=C2/CCCC2=O)cc1,17.2%
17,COc1ccccc1-c1cc(C(=O)N2CCCCC2)no1,113%
18,Cc1ccc(Nc2nc(-c3ccc(O)cc3O)cs2)nc1,151% (active)
19,CC(C)CC(=O)NC(=S)NCc1ccccc1,9.6%
20,CC1COc2ccccc2N1S(=O)(=O)c1ccccc1 (stereo unspecified),-2.45%
21,Cc1cc(C)nc(Nc2cc([N+](=O)[O-])ccc2C)n1,-6.89%
22,O=S(=O)(NCC1CCCO1)c1cnc(Cl)c(Cl)c1 (stereo unspecified),1.68%
23,COc1cccc(N(C(=O)C2COc3ccccc3O2)C(C(=O)NC2CCCCC2)c2ccc(O)cc2)c1 (stereo unspecified),-0.98%
